Source: PubChem BioAssay (NCI)
The panel holds about 83,000 compounds, 20% with a hit somewhere; the sample as a whole holds those more often.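 Single-concentration screen, 48 h exposure, 96-well plates. Endpoint: percent growth. Below 10 = active.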 A number with no mark means an inactive call. Activity calls are given as the source filed them.

Key:
Experiment in all cases: NCI-60 one-dose screen, 48 h (100 = growth as untreated, 0 = no growth, -100 = all killed)
Details in all cases: 10 µM unless noted
[1] = tested on: HCT-15 colon
[2] = tested on: HT29 colon
[3] = tested on: SNB-75 CNS
[4] = tested on: SNB-19 CNS
[5] = tested on: U251 CNS
[6] = tested on: PC-3 prostate
[7] = tested on: SK-MEL-5 melanoma
[8] = tested on: UACC-62 melanoma
[9] = tested on: LOX IMVI melanoma
[10] = tested on: SK-MEL-28 melanoma
[11] = tested on: SK-MEL-2 melanoma
[12] = tested on: EKVX NSCLC
[13] = tested on: SN12C renal
[14] = tested on: UO-31 renal
[15] = tested on: TK-10 renal
[16] = tested on: ACHN renal
[17] = tested on: CAKI-1 renal
[18] = tested on: A498 renal
[19] = tested on: CCRF-CEM leukemia
[20] = tested on: MOLT-4 leukemia

SMILES	growth [1]	growth [2]	growth [3]	growth [4]	growth [5]	growth [6]	growth [7]	growth [8]	growth [9]	growth [10]	growth [11]	growth [12]	growth [13]	growth [14]	growth [15]	growth [16]	growth [17]	growth [18]	growth [19]	growth [20] [%]
Cn1cc(-c2csc(-c3c[nH]c4ccccc34)n2)c2ccnc(Cl)c21	-8.86% (active)	27.9%	77.7%	94%	48.6%	56%	50%	84.9%	82.6%	85.1%	94.4%	79.6%	76.5%	49.3%	77.4%	54.2%	66.1%	53.8%	57.4%	–
CC/C(=C\c1ccc(OC)cc1)C(=O)c1ccc(OC)cc1	92.7%	90.3%	77.3%	85.7%	91.7%	75.7%	101%	78.7%	95.1%	106%	96%	103%	91.8%	81.1%	91.9%	96.9%	69.6%	103%	45.6%	91.5
COc1cc(C2C3=C(COC3=O)N(CCO)c3cc4c(cc32)OCO4)cc(OC)c1OC (stereo unspecified)	18.1%	0.994% (active)	51%	-2.19% (active)	2.92% (active)	19.6%	-42.2% (active)	22.2%	26.1%	44.7%	24.7%	35.2%	16.8%	45.8%	54.4%	40.1%	50.6%	–	–	–
Cc1c(C)c([N+](=O)[O-])c(C)c([N+](=O)[O-])c1C	108%	93.5%	104%	97.1%	100%	98.7%	101%	102%	99.6%	104%	102%	103%	102%	105%	102%	118%	99.3%	94.3%	–	–
COc1cc(C2C3=C(COC3=O)N(CCO)c3cc4c(cc32)CCC4)cc(OC)c1OC (stereo unspecified)	10.9%	2.19% (active)	61.3%	-12.9% (active)	7.16% (active)	21.3%	-60.3% (active)	31.2%	21.6%	54.3%	6.85% (active)	29.6%	23.9%	31.9%	55.3%	26.1%	28.7%	-20.4% (active)	–	–
COc1ccc2[nH]c(O)c(/C=c3/cc4c(c(-c5ccc(F)cc5)n3)=Nc3ccccc3-4)c2c1	26.7%	-29.8% (active)	82.6%	78%	66.3%	85%	72.1%	90.2%	68.9%	93.9%	103%	74.1%	88.6%	72.5%	107%	92.2%	87%	70.2%	–	–
Cc1ccc(NS(=O)(=O)c2ccc(-c3cnc(C4CC4)o3)cc2)cc1C(F)(F)F	35.2%	28.5%	46.6%	61%	68.5%	68.1%	49%	47.3%	55.9%	64.1%	84.8%	75.3%	88.6%	58%	93.7%	76.4%	42.7%	47%	56.8%	–
Cn1cc(-c2nc(-c3c[nH]c4c(Cl)nccc34)cs2)c2cc(Br)ccc21	66.5%	74.9%	94%	97.6%	77.9%	81.2%	88%	80.3%	73.4%	88.9%	87.6%	74.1%	88.9%	84.5%	86.3%	76.5%	92.4%	72.3%	74.4%	–
N#CC(C(=O)/C(=N/NC(=O)c1ccccc1O)C(C#N)c1ccccc1)c1ccccc1 (stereo unspecified)	43.1%	101%	18%	33.2%	6.45% (active)	55.2%	81.7%	21.7%	44.7%	83.7%	68.6%	76.7%	52.5%	29.4%	69.7%	31%	82.5%	30.9%	–	–
COc1ccc(CCn2cncc2-c2c[nH]c3ccccc23)cc1	93.1%	82.9%	44.4%	91.4%	95.7%	80.7%	88.2%	81.6%	88.3%	101%	88.6%	71.4%	80.8%	50.7%	141%	87%	68.7%	69.5%	101%	93.1
O=C1CC(=O)OC(c2ccc([N+](=O)[O-])cc2)O1	-48.8% (active)	-39.5% (active)	9.16% (active)	55.2%	4.05% (active)	37%	18.4%	-72.2% (active)	-84.5% (active)	-17.3% (active)	-40.2% (active)	47.8%	-37.6% (active)	-88.2% (active)	-15.5% (active)	-76.2% (active)	-45.7% (active)	104%	15.3%	–
CCN1C(=O)N(CC)C2Nn3c(s/c(=C\c4ccc(OC)cc4)c3=O)=NC21 (stereo unspecified)	32.2%	83.1%	8.85% (active)	53.1%	39.3%	44.1%	47.6%	34.1%	53.6%	62.8%	51.9%	82.2%	62.6%	48.6%	11.2%	42.7%	31.9%	-2.46% (active)	53.2%	–
C#Cc1cccc(NC(=O)Nc2cccc(NC(=O)CCl)c2)c1	-56.5% [8.25 µM] (active)	18% [8.25 µM]	30% [8.25 µM]	-11% [8.25 µM] (active)	-88% [8.25 µM] (active)	-26.3% [8.25 µM] (active)	-96% [8.25 µM] (active)	-61.6% [8.25 µM] (active)	-93.8% [8.25 µM] (active)	48.5% [8.25 µM]	6.45% [8.25 µM] (active)	102% [8.25 µM]	-67.7% [8.25 µM] (active)	-64.7% [8.25 µM] (active)	-59.8% [8.25 µM] (active)	-72.7% [8.25 µM] (active)	15.8% [8.25 µM]	76.5% [8.25 µM]	14.9% [8.25 µM]	–
COC(=O)C(CC=O)C(=O)C(=O)Nc1cccc(C(F)(F)F)c1 (stereo unspecified)	108%	99.1%	92.8%	102%	79.2%	95.7%	99.9%	89.7%	85.9%	120%	109%	92.1%	92.2%	86.6%	102%	105%	97.7%	83.4%	–	–
COC(=O)c1ccc2c(c1)[n+](=O)c(C(C)=O)c(C(F)(F)F)n2[O-]	-77.5% (active)	-56% (active)	-20.5% (active)	-6.44% (active)	-72.2% (active)	-58.1% (active)	-100% (active)	-32.7% (active)	-95.3% (active)	27%	-31.9% (active)	-46.3% (active)	-34% (active)	-82% (active)	25.9%	-99.3% (active)	-78.5% (active)	6.79% (active)	–	–
COc1cc(-c2n/c(=C\c3c(O)[nH]c4ccc(Cl)cc34)cc3c2=Nc2ccccc2-3)ccc1F	46.4%	-10.3% (active)	-39.5% (active)	2.79% (active)	-88.3% (active)	-8.04% (active)	27.6%	46.5%	0.0846% (active)	1.48% (active)	67.8%	51.6%	3.41% (active)	-61.4% (active)	1.18% (active)	-41.8% (active)	62.9%	–	–	–
